MEKK3 PB1 HTS – modulators (inhibitors or enhancers) of MEK5 binding to human MEKK3 PB1 domain; binding response (% of control), % at 10 µM; Q99759; AID 1529; bead-based flow cytometry, Alexa488-MEK5 binding to MEKK3; actives lie on both sides; 0 = blocked by unlabeled MEK5, 100 = vehicle; hit rate 1.4% among 290,000;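 active means binding response more than 3 SD above or below the average of its plate-row segment, actives on both sides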;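 further: Alexa488 bead fluorescence after subtracting the streptavidin-only scavenger bead signal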
Target sequence (Q99759 whole entry, looked up, the tested form may be a part): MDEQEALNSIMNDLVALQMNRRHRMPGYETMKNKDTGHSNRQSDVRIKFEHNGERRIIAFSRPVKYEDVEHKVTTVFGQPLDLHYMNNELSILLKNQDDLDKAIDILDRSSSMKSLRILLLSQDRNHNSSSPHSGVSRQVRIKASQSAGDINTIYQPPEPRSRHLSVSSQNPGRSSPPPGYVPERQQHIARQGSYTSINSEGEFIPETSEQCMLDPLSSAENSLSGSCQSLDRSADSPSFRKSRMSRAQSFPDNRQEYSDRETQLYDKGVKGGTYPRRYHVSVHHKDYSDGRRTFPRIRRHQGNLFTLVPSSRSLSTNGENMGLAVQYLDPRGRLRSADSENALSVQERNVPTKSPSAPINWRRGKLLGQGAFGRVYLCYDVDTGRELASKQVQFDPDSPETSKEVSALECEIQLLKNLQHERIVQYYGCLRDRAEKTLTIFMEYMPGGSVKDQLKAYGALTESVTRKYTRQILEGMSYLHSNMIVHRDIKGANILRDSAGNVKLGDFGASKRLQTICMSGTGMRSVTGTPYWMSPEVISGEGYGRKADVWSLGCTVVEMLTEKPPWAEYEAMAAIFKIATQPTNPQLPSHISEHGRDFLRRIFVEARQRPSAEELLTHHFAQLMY
SKN-1 block – blocks SKN-1 activity in C. elegans; C. elegans VP596 Pgst-4::GFP/RFP ratio, acrylamide-induced, 24 h; hit rate 0.49% among 360,000; AID 624304; inhibition, % at 21.8 µM;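 active means interference check ratio from 0.5 to 1.5 plus GFP to RFP signal ratio inhibition reaching or exceeding a fixed threshold, cut at about 30% in these data, passing the limit was not always enough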
MEKK2 WT-MEK5 – raises or lowers MEK5 binding to wildtype human MEKK2 PB1 domain; binding response (% of control), % at 10 µM; hit rate 1.1% among 290,000; bead flow cytometry, Alexa488-MEK5 binding to MEKK2 WT; actives lie on both sides; AID 1531; Q9Y2U5; in the data active means binding response below about 67% or above about 130%
CendR NRP1 mod – modulators of CendR peptide binding to human neuropilin-1. O14786. FAM-RPARPAR peptide binding to NRP-1, fluorescence polarization. inhibition, % at 25 µM. hit rate 0.85% among 360,000;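 active means inhibition or corrected inhibition above about 18%, plus a signal ratio from 0.5 to 1.5, limit read from the data, passing the limit was not always enough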
MEKK2 mut-MEK5 – signal of MEK5 binding to mutant human MEKK2 PB1 domain; bead flow cytometry, Alexa488-MEK5 binding to MEKK2 mutant; percent response, % at 10 µM; hit rate 0.35% among 290,000; in the data active means percent response above about 24%, passing the limit was not always enough
* = called active by the depositor; nt = no result given. An excerpt weighted towards active compounds, which were near 3.2% of everything screened.

SMILES	MEKK3 PB1 HTS	SKN-1 block	MEKK2 WT-MEK5	CendR NRP1 mod	MEKK2 mut-MEK5
Cc1ccc(Cn2cc(CN3CC(N(C)C)CS3(=O)=O)nn2)cc1 (stereo not drawn)	nt	-1	nt	-7	nt
O=C1NC[C@H](Cc2ccccc2)N(C[C@@H]2CCCN2C[C@H](Cc2ccccc2)N2C[C@H](Cc3ccc(O)cc3)N(CCc3ccccc3)C(=O)C2=O)C1=O	nt	0	nt	-9	nt
O=C(NCc1n[nH]c(=S)n1-c1ccc(F)cc1)c1ccc(S(=O)(=O)N2CCOCC2)cc1	104	38*	104	-2	2
COc1cc(OC)c2ccc(=O)oc2c1C(CCN1CCCC(C)C1)c1ccc(N(C)C)cc1 (stereo not drawn)	96	-1	104	-2	2
C/C(=N/NC(=O)c1cccc(N2CCCC2=O)c1)c1ccncc1	102	9	-5.0*	15	3
O=C1Nc2ccccc2C(O)(C(=O)NCc2ccco2)N1c1ccc(Cl)c(Cl)c1 (stereo not drawn)	101	42*	97	-15	2
CC1=CC(C)(C)NC(=S)N1c1ccc(N(C)C)cc1	nt	3	nt	24*	nt
Cc1cc(NC(=O)c2ccc(Cl)cc2Cl)n(-c2ccccc2)n1	nt	7	nt	18*	nt
Brc1ccc(-c2cnc(-c3cccs3)o2)cc1	104	89*	104	17	0
Cc1ccc(O)c(C(=O)c2cnc3c(c2)COc2ccccc2-3)c1	111	4	108	26*	4
COc1cccc(C(=O)NCCCNC(=O)c2cccc(OC)c2)c1	103	-11	103	23	3
CCc1nc2ccc(C(=O)NCCCN3CCCC3=O)cn2c1N(CC)Cc1cccc(Br)c1	nt	8	nt	-1	nt
CC1CCCN(C(=O)c2ccncc2)C1 (stereo not drawn)	101	35*	103	-2	0
NC(Cc1ccc(Cl)cc1)c1csc(Nc2ccc(S(N)(=O)=O)cc2)n1 (stereo not drawn)	nt	22	nt	-7	nt
CC1(C(=O)Nc2cnc3ccccc3c2)CCN1C(=O)CC(c1ccccc1)c1ccccc1 (stereo not drawn)	nt	30	nt	4	nt
Cc1cccc(N=C2NC(=O)/C(=C/c3cccn3C)S2)c1C	101	41*	103	-75	5
C[C@@H]1CN([C@@H](C)CO)C(=O)c2cc(Br)cnc2O[C@H]1CN(C)C(=O)c1ccc2c(c1)OCO2	nt	-3	nt	8	nt
CC(=O)NC1(C(F)(F)F)NC(=O)N(CCc2ccccc2)C1=O (stereo not drawn)	97	8	95	11	-2
O=C(C1CCN(S(=O)(=O)c2ccc(Cl)s2)CC1)N1CCN(c2ccccc2)CC1	nt	3	nt	28*	nt
O=S(=O)(NCC1COc2ccccc2O1)c1ccc2ccccc2c1 (stereo not drawn)	104	-4	104	4	-1
O=C1/C(=C/c2c[nH]c3ccccc23)CCC/C1=C\c1c[nH]c2ccccc12	89	22	81	-98	96*
CC(=O)NC1CC2CCCC(C1)N2Cc1ccc(C)cc1 (stereo not drawn)	103	9	111	5	14
O=C(Cn1c(=O)c2cccn2c2ccc(F)cc21)NCCCN1CCN(c2ccccc2F)CC1	108	2	156*	-1	27*
Cc1cc(NC(=O)c2ccco2)ccc1-n1cnnn1	104	61*	104	9	1
Clc1ccc(SCc2cc(-c3ccccc3)on2)cc1	112	49*	114	5	13
SMILES	MEKK3 PB1 HTS	SKN-1 block	MEKK2 WT-MEK5	CendR NRP1 mod	MEKK2 mut-MEK5
C=CCN(Cc1cccs1)C(=O)COc1ccc2c(c1)OCO2	nt	-5	nt	13	nt
CCOC(=O)c1c(CSC(=N)N)n(C)c2cc(Br)c(OC(C)=O)cc12	99	-16	119	-18	0
C[C@H]1CN=C(N(C)C)N1CCCC1CCCC1	nt	16	nt	14	nt
Cc1cccc(OCCCn2ccnc2)c1	101	4	103	11	6
CCOC(=O)C1Nc2ccccc2C2C(O)C(O)CC12 (stereo not drawn)	99	12	107	27*	2
COc1ccc([C@H](OC)[C@@]2(Cc3ccc(O)cc3)N=C(N)N(C)C2=O)cc1	nt	13	nt	21*	nt
CCn1nc(C)c(CN2CCC(n3nccc3NC(=O)Cc3ccccc3)CC2)c1C	101	5	107	21*	5
OC(c1ccccc1)(c1nc(-c2cc(F)cc(F)c2)cs1)C(F)(F)F (stereo not drawn)	nt	32	nt	-13	nt
CCn1c(SCC(=O)NNC(=O)c2ccco2)nnc1-c1ccco1	94	13	85	12	-13
Cc1cccc(C)c1NC1=NC2(CCCCC2)N=C(N)N1	88	-7	95	6	-6
Cc1ccc(S(=O)(=O)NCCC(=O)N2CCC(Cc3ccccc3)CC2)cc1	nt	6	nt	-4	nt
O=C1CCCN1CCCNc1ncnc2c1[nH]c1ccc(Cl)cc12	108	8	114	10	11
NS(=O)(=O)c1ccc(CCNC(=O)c2ccc3ccccc3n2)cc1	99	-2	-3.0*	2	5
CN(C)c1ccc(C(=O)Nc2ccc(S(=O)(=O)Nc3nccs3)cc2)cc1	96	-8	96	-6	-3
C[N+](C)(CC#Cc1ccccc1)CC(=O)c1ccccc1	97	-6	97	42*	0
CC(C)(C)OC(=O)C[C@H]1C/C=C\C[C@@H](CC(=O)NCCO)C(=O)NC[C@@H](c2ccccc2)OC1=O	nt	6	nt	20*	nt
Nc1c(Cl)cc(N=Nc2ccccc2)cc1Cl	nt	9	nt	0	nt
O=C(Cn1cccc1C(=O)c1ccccc1)NCCN1CCOCC1	97	-16	100	-20	0
O=C(CCNC(=O)c1ccc(Cl)cc1)NN1C(=O)NC2(CCCCC2)C1=O	nt	3	nt	20*	nt
CN1CCN(NC(=S)NC2CCCC2)CC1	99	11	95	-4	-8
O=C(CCCC(=O)NCC1CCCO1)NCC1CCCO1 (stereo not drawn)	98	15	103	26*	1
Cc1[nH]c2ccccc2c1C(=O)COC(=O)Cn1c(C)nc2ccccc21	106	-3	103	1	5
Nc1[nH]c(C(=O)c2ccccc2)c(-c2ccncc2)c1C(=O)NC1CC1	nt	11	nt	-14	nt
CCOCC(=O)Nc1cccc(Br)c1	107	37*	113	3	11

Screening data: PubChem BioAssay, several laboratories
